The full list was thinned out, with hits kept by preference.
Pf Dd2 inh: qHTS Primary assay for Inhibitors of Plasmodium falciparum Dd2 growth in vitro; Potency, µM (titrated, usually from 28.9 µM), inactives show top-dose activity, negative = inhibition, actives largely listed as inhibitors; hit rate 4.3% among 120,000; P. falciparum Dd2 growth, SYBR Green, 72 h; AID 1347417, 2020; active = well fitted inhibition curve with a large enough effect;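 note: plate controls were DMSO vehicle for no effect and reference drug for full effect; nearly all actives have a fitted effect of over 65% in size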
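Readout: SYBR Green fluorescence, 485 nm excitation, 535 nm emission, after ~16 h lysis at 37C. Before that, Dd2-infected red cells (2.5% hematocrit) grew 72 h with compound, 29 uM top final concentration.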
* hit, by the source's call; i = inactive; [ ] = another dose, or the depositor's remark. Potency is the fitted concentration of half-maximal effect.

SMILES	Pf Dd2 inh
O=C(Nc1cccnc1)c1nnn2c1CN(Cc1ccccc1F)C(=O)CC2	-6.9%[44.1 µM]
O=C(Cn1nc2n(c1=O)CCCCC2)Nc1ccc(F)cc1	17.8%
Cc1ccc(N2CCN(C(=O)c3cnn(-c4ccc(F)cc4F)c3C3CCN(C(=O)OC(C)(C)C)CC3)CC2)c(C)c1	7.94µM*
O=C(NC1CC1)[C@H]1CN2CCC1C[C@@H]2Cn1cc(-c2ccccc2)nn1 (stereo partly drawn)	-13.5%[44.1 µM]
COc1cc(Br)c(/C=C(\C#N)c2nc3ccccc3[nH]2)cc1OC	-11.6%
CN(C)c1cccc(C(=O)N2CCC3(CCCN(CC4CC4)C3)C2)c1 (stereo not drawn)	-2.8%
O=C1NCCCCCCN(Cc2ccncc2)[C@@H]2CN(S(=O)(=O)Cc3cccc(F)c3)CC[C@H]12	8.91µM*
Cc1ccc(CN2CCOc3cc([S+](N)(=O)[O-])ccc3C2)c(F)c1	-12.2%[44.1 µM]
COc1ccccc1NC(=O)CSc1nc(-c2cccc(Cl)c2)nc2c1Cc1c(CO)cnc(C)c1O2	6.9%
CC(=O)N1CCN(c2nc3c(s2)CC(C(=O)NC2CCCCC2)CC3)CC1 (stereo not drawn)	i
OCc1cccc(-c2ccc3ncc(Nc4ccccc4Cl)n3n2)c1	3.98µM*
Cc1ccc(C)c(C(=O)c2c(N)c(-c3nc(-c4ccc5c(c4)OCO5)cs3)c3ccccn23)c1	8.91µM*
COc1cccc(OC2CN(C(=O)C3CC(=O)N(Cc4cccnc4)C3)C2)c1 (stereo not drawn)	-19.0%
CC1=C[C@@H](CNS(C)(=O)=O)[C@H](C(C)C)C[C@H]1CC(=O)O	i
Cc1cc(C)cc(NC(=O)c2ccc3c(c2)N(C)C2CCCCCN2C3=O)c1 (stereo not drawn)	i
O=C(COc1ccc(Cl)cc1Cl)Nc1cccc2cccnc12	10.9%
COc1ncccc1-c1nccc2c(=O)cc(-c3ccncc3)oc12	-6.2%[44.1 µM]
CC(=O)NCCNC(=O)C[C@@H]1CCNC[C@@H]1Cc1cc(-c2ccccn2)on1	-6.4%[44.1 µM]
CCCN1C(=O)Cc2ccccc2C1C(=O)NCc1cccc(F)c1 (stereo not drawn)	-23.0%
O=C(O)CCC(=O)N1CCC2(Cc3ccccc3N(C(=O)C3CCCC3)C2)C1 (stereo not drawn)	21.5%
Cc1ccc(C2(O)CCN(C(=O)Cc3c[nH]c(=O)[nH]c3=O)CC2)nc1	2.3%
CCCCn1cc(S(=O)(=O)c2ccc(OC)cc2)c(=O)c2cc(CC)ccc21	-21.2%
Cc1ncsc1C1N(C2CCN(C(=O)c3cnccn3)CC2)C(=O)C12CCCC2 (stereo not drawn)	-15.4%
Cc1ccc(NCc2cccn2-c2nnc(N3CCC(C(=O)NC(C)C)CC3)s2)cc1	i
COc1ccccc1C(=O)NC1CCN(c2cnn(CC3CC3)c(=O)c2)CC1	i
SMILES	Pf Dd2 inh
CC1(C)[C@H]2CC[C@@H](CNC(=O)c3cccc(Br)c3)[C@@H]1C2	11.2µM*
c1cnn(CC2CN(Cc3cc4n(n3)CCNC4)CCCO2)c1 (stereo not drawn)	-5.8%
O=C(NCc1ccccc1Cl)c1csc(N2CCN(c3ccc(F)cc3)CC2)n1	i
CCCCOc1cccc(C(=O)N2CCN(CCc3ccncc3)CC2)c1	-28.7%
Cc1noc(-c2cn(C3CCN(C(=O)c4ccc(F)c(Cl)c4)C3)nn2)n1 (stereo not drawn)	-5.8%
c1ccc2sc([C@H]3CCN(CC4CCCCC4)C3)nc2c1	10µM*
Cc1ccc(-n2nc3n(c2=O)CCN([S+](=O)([O-])c2ccc(C)cc2)C3)cc1	i
COc1ccccc1-c1cc(-c2ccccc2)nc2c(C)noc12	i
CS(=O)(=O)c1ccc(-c2cnc([C@@H]3COCCN3Cc3ccccc3O)[nH]2)cc1	i
O=C(O)[C@@H]1CN(C(=O)c2ccn[nH]2)C[C@H]1c1ccc2c(c1)OCO2	-1.2%
CCC1(O)CCC12CCN(C(=O)c1cccnc1)CC2 (stereo not drawn)	0.4%
Cc1noc(Cn2c(=O)c3cc4c(cc3n(CC(=O)Nc3ccc(C(C)C)cc3)c2=O)OCO4)n1	12.6µM*
O=C(O)[C@H]1C[C@@H](C(=O)NCc2ccncc2)CN(C2CCOCC2)C1	12.1%
O=C(c1ccc(Cl)cc1)N1CCC2(CC1)N(c1ccccc1)C(=O)CS2(=O)=O	-21.2%
O=C(Nc1ccccc1)c1ccc(-c2cccc3c2CCNC3)o1	11.2µM*
CCN1C(=O)C2(CCN(S(=O)(=O)c3cccs3)CC2)c2ccccc21	45.8%
Cc1c(C(=O)OCc2ccccc2)[nH]c2c1C(=O)CC(c1ccc(Cl)cc1)C2 (stereo not drawn)	-1.7%
CCCC1=Nc2cc(C(=O)NCCc3ccc(OCC)cc3)ccc2Sc2ccccc21	-28.9%
CCC(=O)N1CCN(c2nc3c(s2)CC(C(=O)Nc2ccc(OC)cc2)CC3)CC1 (stereo not drawn)	i
CCC(=O)N1CCc2cc(Br)cc(S(=O)(=O)NCCc3ccc(C)cc3)c21	i
Cc1ccc(S(=O)(=O)c2cn(Cc3cccc(C)c3)c3cc4c(cc3c2=O)OCO4)cc1	-10.9%
O=C(c1ccncc1)N1CCC(N2CC3CC(C2)[C@H]2CCCC(=O)N2C3)CC1 (stereo partly drawn)	-5.6%
COC(=O)c1c(-c2ccc(Cl)cc2)noc1N1CCN(c2ccccc2F)CC1	29.7%
Cc1ccccc1C(=O)Nc1ccnn1C1CCN(C(=O)C2(N)CCC2)CC1	11.6%
COc1ccc(CCNC(=O)c2cc3cn(C(C)C)cc3s2)cc1OC	8.91µM*
SMILES	Pf Dd2 inh
COc1ccc(-c2nc(C(C)C)nc3c2CCN(C(=O)C2CC2)CC3)cc1	i
COc1ccccc1CNC(=O)c1ccc2c(c1)N(C)C1CCCCN1C2=O (stereo not drawn)	i
Cc1ccc(OCC(=O)NCc2c(C)ncc3c2CCNC3)cc1C	i
CCOC(=O)c1c(NC(=O)COc2ccc(Cl)cc2C)sc2c1CCCCC2	-6.9%
COCCNC(=O)C[C@@H]1O[C@H](CNC(=O)c2cccc(F)c2)[C@@H](O)[C@H]1O	14.2%[44.1 µM]
CS(=O)(=O)N1CCc2ccc(C(=O)NCc3ccc(N4CCCCC4)cc3)cc21	-31.7%
O=[S+]([O-])(c1ccncc1)c1nnn2c1nc(NCc1ccncc1)c1ccccc12	-2.1%
COc1ccc(-c2nc3cc(C)ccc3cc2CN2CCC[C@H]2C(N)=O)cc1OC	-5.5%
Cc1ccc(CN2CCCC(COc3ccccc3C(=O)N3CCOCC3)C2)cc1C (stereo not drawn)	i
Cn1cc([C@@H](NC(=O)c2nc3ccccc3[nH]c2=O)C2CC(O)C2)cn1 (stereo partly drawn)	-4.0%
CNC(=O)c1noc([C@@H]2CC(F)(F)CN2C(=O)C2CCC2)n1	45.6%
CCc1ccc(NC(=O)Cn2c(=O)c(CNc3ccccc3)cc3cc(OC)c(OC)cc32)cc1	i
COCCN1Cc2nc(Nc3ccc(C(F)(F)F)cc3)ccc2OCC1=O	12.6µM*
CC(C)(C)c1nc(C(=O)NCc2ccc(F)cc2)n2ccccc12	-10.5%
COc1ccc(CCNC(=O)c2nnn3cc(C)[nH]c(=O)c23)cc1OC	-0.8%
CCCn1nc(C)c2c1NC(=O)CC2c1ccc(OCC(N)=O)c(OC)c1 (stereo not drawn)	-21.1%
CC(=O)NC1(C)CN(Cc2ccc(-c3ccc(Oc4ccccc4)cc3)s2)C1	3.98µM*

Bioassay records (PubChem)
